Several values for one entry are separate records, joined by “and”; a condition that tells them apart may be missing. Identical values can stand only once. Records with an inconclusive call do not appear. Entries that show only a call come without a potency. Where a structure was tested more than once in an assay, its records may differ in their call. Activity calls are given as the source filed them. Unless noted, calls follow the shape of the dose curve; as a rule, active = well fitted curve in the direction sought with a large enough effect in the repeat runs; inconclusive = weak or mixed curves; inactive = no such curve, though single readings can be large; an effect the other way counts as inactive or inconclusive.
Tests used:
[1] = target: Nuclear receptor subfamily 1 group I member 3 (Homo sapiens) (UniProt Q14994); test: qHTS assay to identify small molecule antagonists of the constitutive androstane receptor (CAR) signaling pathway (AID 1224838); also: nearly all actives have a fitted effect of over 40% in size; also: potency is read from the fitted curve at half-maximal effect
Outline: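 HepG2 cells stably co-transfected with hCAR and a CYP2B6-2.2kb luciferase reporter were seeded 4 h before compound addition at 15 concentrations. Cells were stimulated with 50 nM CITCO (final) for 24 h at 37 C; luciferase luminescence was then read.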

[2] = target: Nuclear receptor subfamily 1 group I member 3 (Homo sapiens) (UniProt Q14994); test: qHTS assay to identify small molecule agonists of the constitutive androstane receptor (CAR) signaling pathway (AID 1224839); also: nearly all actives have a fitted effect of over 15% in size; also: potency is read from the fitted curve at half-maximal effect;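 as to activation: HepG2 cells stably carrying human CAR and a CYP2B6 luciferase reporter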
Outline: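 HepG2 cells stably expressing hCAR and a CYP2B6-2.2kb luciferase reporter were treated with compounds at 15 concentrations plus 0.75 uM PK11195 (final) for 24 h at 37 C; luminescence was read after ONE-Glo addition.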

[3] = qHTS assay to identify small molecule antagonists of the estrogen related receptor signaling pathway with the pleiotropic PPARgamma coactivator (PGC) from Tox21 10K library (AID 1224841; call rule not given here; also: actives are mostly falling curves and most rising ones were filed inactive; nearly all actives have a fitted effect of over 50% in size; also: potency is read from the fitted curve at half-maximal effect)
Outline: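 PGC/ERR reporter cells were seeded at 2,000 cells/well and held 6 hours at 37 C/5% CO2 before pin-tool addition of compounds in DMSO. After 18 hours at 37 C, One-Glo was added and luminescence read after 30 minutes at room temperature.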

[4] = qHTS assay to identify small molecule agonists of the estrogen related receptor signaling pathway with the pleiotropic PPARgamma coactivator (PGC) from Tox21 10K library (AID 1224842); also: nearly all actives have a fitted effect of over 15% in size
Outline: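 PGC/ERR reporter cells (NTP line) were seeded 2,000 per well, rested 6 h at 37 C/5% CO2, then pin-dosed with compounds in DMSO for 18 h at 37 C; luciferase read by One-Glo luminescence after 30 min at room temperature.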

[5] = target: Thyrotropin receptor (Homo sapiens) (UniProt P16473); test: qHTS assay to identify small molecule agonists of the thyroid stimulating hormone receptor (TSHR) signaling pathway (AID 1224843; calls by dose curve; also: nearly all actives have a fitted effect of over 45% in size)
Outline: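 TSHR-expressing HEK293 cells (800 per well) were exposed to compounds for 30 min at room temperature. cAMP was then detected by HTRF competition with cAMP-d2 and anti-cAMP cryptate, read after 1 h at room temperature. Fifteen concentrations, triplicate.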

[6] = qHTS assay to identify small molecule agonists of H2AX (AID 1224845; active = well fitted activation curve with a large enough effect in the signal ratio in the repeat runs, not every such curve was filed as active; the % refers to the signal ratio; also: potency is read from the fitted curve at half-maximal effect)
Outline: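 Wild-type CHO-K1 cells plated overnight, then exposed 3 hr at 37C to compounds at 15 concentrations (0.76% DMSO). Lysed, then HTRF anti-pH2AX(S139)-cryptate/anti-H2AX-d2 detection after 24 hr at room temperature; emissions 665 and 620 nm.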

[7] = qHTS assay to identify small molecule agonists of the hypoxia (HIF-1) signaling pathway (AID 1224846; active = well fitted activation curve with a large enough effect in the signal ratio in the repeat runs, not every such curve was filed as active; the % refers to the signal ratio; also: potency is read from the fitted curve at half-maximal effect)
Outline: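 HRE-bla ME-180 cells (beta-lactamase reporter under hypoxia response element) were plated at 2,000 cells/well in medium with 0.5% dialyzed FBS, rested 5 hrs, then given compounds in DMSO for 17 hrs at 37C, 5% CO2. Reporter induction was read with CCF4-AM FRET substrate.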

[8] = qHTS assay to identify small molecule antagonists of the estrogen related receptor (ERR) signaling pathway from Tox21 library (AID 1224848); also: nearly all actives have a fitted effect of over 50% in size; also: potency is read from the fitted curve at half-maximal effect
Outline: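 Cells: ERR line, 2,000/well; 6 h preincubation 37 C/5% CO2. Cpd in DMSO via pin tool; 18 h, 37 C. ONE-Glo, 30 min RT, luminescence.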

[9] = qHTS RealTime-Glo MT Cell Viability Assay in HepG2 cells - 40 hour (AID 1224870); also: nearly all actives have a fitted effect of over 50% in size; also: potency is read from the fitted curve at half-maximal effect
Outline: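 HepG2 cells mixed with RealTime-Glo MT reagents (NanoLuc plus cell-permeant prosubstrate) were seeded at 600 cells/well, incubated 5 h at 37 C/5% CO2, then pinned with compounds in DMSO; nonlytic luminescence tracked viability during 40 h treatment.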

[10] = qHTS assay to identify small molecule agonists of the constitutive androstane receptor (CAR) signaling pathway - cell viability counter screen (AID 1224836); also: nearly all actives have a fitted effect of over 45% in size
Outline: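 HepG2 cells stably carrying hCAR and a CYP2B6-2.2kb reporter were plated 4 h, then given compounds at 15 concentrations plus PK11195 (final 0.75 uM). After 23 h at 37 C, viability was read by CellTiter-Fluor fluorescence.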

[11] = qHTS assay to identify small molecule antagonists of the constitutive androstane receptor (CAR) signaling pathway - cell viability counter screen (AID 1224837); also: nearly all actives have a fitted effect of over 45% in size
Outline: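 HepG2 cells stably expressing hCAR and a CYP2B6-2.2kb reporter were plated and pre-incubated 4 hr at 37 C/5% CO2, then given compounds at 15 concentrations plus 50 nM CITCO (final). After 23 hr, viability was read by CellTiter-Fluor fluorescence.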

[12] = qHTS assay to identify small molecule antagonists of the estrogen related receptor signaling pathway with the pleiotropic PPARgamma coactivator (PGC) from Tox21 10K library - cell viability counter screen (AID 1224840; active = well fitted cell-killing curve with a large enough effect in the repeat runs, not every such curve was filed as active; also: nearly all actives have a fitted effect of over 40% in size; also: potency is read from the fitted curve at half-maximal effect)
Outline: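 PGC/ERR cells were seeded at 2,000 cells/well and left 6 hours at 37 C/5% CO2 before pin-tool addition of compounds in DMSO. After 17.5 hours at 37 C, CellTiter-Fluor was added and fluorescence read 30 minutes later.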

[13] = qHTS assay to identify small molecule agonists of the hypoxia (HIF-1) signaling pathway - cell viability counter screen (AID 1224844; calls by dose curve; also: nearly all actives have a fitted effect of over 50% in size; also: potency is read from the fitted curve at half-maximal effect)
Outline: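 HRE-bla ME-180 cells in medium with 0.5% dialyzed FBS were preincubated 5 hrs at 37C, exposed to compounds for 17 hrs, then viability was read as CellTiter-Glo luminescence after 30 min at room temperature, in the reporter wells.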

[14] = qHTS assay to identify small molecule agonists of the estrogen related receptor (ERR) signaling pathway from Tox21 library (AID 1224849; calls by dose curve; also: nearly all actives have a fitted effect of over 15% in size); conditions: ERR reporter cell line, ONE-Glo luciferase, 18 h
Outline: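 ERR reporter cell line (NTP) seeded, rested 6 h at 37 C/5% CO2, then pinned with Tox21 compounds in DMSO. After 18 h at 37 C, ONE-Glo luciferase luminescence was read following 30 min at room temperature.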

[15] = qHTS RealTime-Glo MT Cell Viability Assay in HepG2 cells - 24 hour (AID 1224867); also: nearly all actives have a fitted effect of over 50% in size; also: potency is read from the fitted curve at half-maximal effect
Outline: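 Cell number in HepG2 cultures estimated from NanoLuc luminescence generated by metabolic reduction of a prosubstrate by living cells. The homogeneous, nonlytic format allowed repeated reads at 0, 8, 16, 24, 32 and 40 h of compound exposure.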

[16] = qHTS RealTime-Glo MT Cell Viability Assay in HEK293 cells - 32 hour (AID 1224868); also: nearly all actives have a fitted effect of over 50% in size; also: potency is read from the fitted curve at half-maximal effect
Outline: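 Homogeneous bioluminescent viability format in HEK293 cells (600 cells/well). Following 5 h at 37 C/5% CO2, 23 nL compound was pintooled; the signal was measured repeatedly during 40 h incubation.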

[17] = A CellTox Green Cytotoxicity Assay to monitor cytotoxicity in HEK293 cells - 0 hour (AID 1224869); also: nearly all actives have a fitted effect of over 50% in size
Outline: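 HEK293 cells premixed with CellTox Green dye were seeded at 600 cells/well and left 5 h at 37 C/5% CO2 before pin transfer of 23 nL compound in DMSO. Fluorescence from dye bound to dead-cell DNA was read during 40 h treatment.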

[18] = qHTS assay to identify small molecule agonists of H2AX - cell viability counter screen (AID 1224847; calls by dose curve; also: nearly all actives have a fitted effect of over 30% in size; also: potency is read from the fitted curve at half-maximal effect)
Outline: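 Wild-type CHO-K1 cells (10% FBS medium) were plated overnight at 37C, exposed to compounds at 15 concentrations for 3 hr at 37C (0.76% DMSO final), and viability was read as CellTiter-Glo luminescence after 30 min at room temperature.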

[19] = target: Luciferin 4-monooxygenase (Photinus pyralis) (UniProt P08659); test: qHTS assay to identify small molecule inhibitors of firefly luciferase (AID 1224835); also: nearly all actives have a fitted effect of over 25% in size
Outline: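 Quantitative HTS format; KM concentrations of both substrates. Purified P. pyralis FLuc activity quantified from luminescence images.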

[20] = at 92.4 µM (top of the series) unless noted

Thyrotropin receptor (Homo sapiens), sequence (P16473 whole entry, looked up): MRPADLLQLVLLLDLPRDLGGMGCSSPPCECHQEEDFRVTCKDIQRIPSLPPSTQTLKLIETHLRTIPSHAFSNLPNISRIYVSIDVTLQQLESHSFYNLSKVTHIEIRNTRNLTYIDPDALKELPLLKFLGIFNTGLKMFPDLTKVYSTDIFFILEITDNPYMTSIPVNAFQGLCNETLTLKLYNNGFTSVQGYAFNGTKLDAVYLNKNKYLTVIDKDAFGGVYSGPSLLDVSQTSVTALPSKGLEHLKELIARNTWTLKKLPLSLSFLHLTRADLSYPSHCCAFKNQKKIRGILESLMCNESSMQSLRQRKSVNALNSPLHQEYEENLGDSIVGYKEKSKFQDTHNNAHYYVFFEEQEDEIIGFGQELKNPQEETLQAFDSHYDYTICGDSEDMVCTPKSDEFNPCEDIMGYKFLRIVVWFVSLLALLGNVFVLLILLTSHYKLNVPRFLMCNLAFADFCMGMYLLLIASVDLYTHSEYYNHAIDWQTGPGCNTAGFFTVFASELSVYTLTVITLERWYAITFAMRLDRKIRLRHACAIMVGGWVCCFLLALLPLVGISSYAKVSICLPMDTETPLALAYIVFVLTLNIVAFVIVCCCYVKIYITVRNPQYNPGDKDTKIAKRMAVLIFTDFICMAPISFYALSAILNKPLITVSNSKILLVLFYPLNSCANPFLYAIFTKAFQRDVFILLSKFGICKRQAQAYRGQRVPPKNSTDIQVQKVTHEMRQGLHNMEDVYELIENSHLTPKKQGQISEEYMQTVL
Nuclear receptor subfamily 1 group I member 3 (Homo sapiens), sequence (Q14994 whole entry, looked up): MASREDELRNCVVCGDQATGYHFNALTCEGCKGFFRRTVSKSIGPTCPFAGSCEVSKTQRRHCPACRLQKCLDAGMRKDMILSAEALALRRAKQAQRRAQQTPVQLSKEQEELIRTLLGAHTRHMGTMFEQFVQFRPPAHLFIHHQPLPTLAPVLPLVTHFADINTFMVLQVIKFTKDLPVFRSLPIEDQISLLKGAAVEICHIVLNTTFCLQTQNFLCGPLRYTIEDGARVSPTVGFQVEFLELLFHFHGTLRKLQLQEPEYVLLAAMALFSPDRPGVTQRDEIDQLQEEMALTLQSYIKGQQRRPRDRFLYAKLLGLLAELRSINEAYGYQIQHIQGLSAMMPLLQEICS
Luciferin 4-monooxygenase (Photinus pyralis), sequence (P08659 whole entry, looked up): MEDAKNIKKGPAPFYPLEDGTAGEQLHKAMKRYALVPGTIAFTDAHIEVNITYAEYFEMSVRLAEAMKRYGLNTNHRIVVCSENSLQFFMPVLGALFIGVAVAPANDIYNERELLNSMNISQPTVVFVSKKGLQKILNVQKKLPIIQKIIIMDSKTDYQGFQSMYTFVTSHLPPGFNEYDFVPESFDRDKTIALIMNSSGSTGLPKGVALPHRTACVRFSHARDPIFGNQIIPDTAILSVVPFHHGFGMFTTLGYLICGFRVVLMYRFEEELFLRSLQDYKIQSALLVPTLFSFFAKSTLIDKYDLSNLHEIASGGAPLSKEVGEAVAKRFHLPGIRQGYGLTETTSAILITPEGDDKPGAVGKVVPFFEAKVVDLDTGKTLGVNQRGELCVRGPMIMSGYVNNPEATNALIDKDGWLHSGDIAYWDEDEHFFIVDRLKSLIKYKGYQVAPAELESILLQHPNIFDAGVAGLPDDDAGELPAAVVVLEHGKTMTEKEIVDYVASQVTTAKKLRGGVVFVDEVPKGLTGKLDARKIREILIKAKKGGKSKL

## Cc1cc(=O)oc2cc(N(C)C)ccc12
[1]
  Potency: inactive
[2]
  Potency: 61.1 µM (active)
[3]
  Potency: inactive
[4]
  Potency: inactive
[5]
  Potency: inactive
[6]
  Potency: inactive
[7]
  Potency: 49 µM (active)
[8]
  Potency: inactive
[9]
  Potency: inactive

## OCc1c[nH]c2ccccc12
[10]
  Potency: inactive
[11]
  Potency: inactive
[1]
  Potency: inactive
[2]
  Potency: 30.6 µM (active)
[12]
  Potency: inactive
[3]
  Potency: 3.44 µM (active)
[4]
  Potency: inactive
[13]
  Potency: inactive
[8]
  Potency: 13.7 µM (active)
[14]; [20]
  activity change, positive = activation: -39.5% (inactive)
[15]
  Potency: inactive
[9]
  Potency: inactive

## O=C(Oc1cccc2cccnc12)c1ccccc1
[1]
  Potency: 0.001 µM (active)
[2]
  Potency: inactive
[4]
  Potency: inactive
[5]
  Potency: inactive
[13]
  Potency: 7.56 µM (active)
[6]
  Potency: 9.82 µM (active)
[8]
  Potency: 0.133 µM (active)
[14]; [20]
  activity change, positive = activation: -60.1% [at 42.5 µM] (inactive)
[15]
  Potency: inactive
[16]
  Potency: inactive
[17]
  Potency: inactive
[9]
  Potency: 5.35 µM (active)

## COC(=O)C1=C(C)NC(C)=C(C(=O)OCC(C)C)C1c1ccccc1[N+](=O)[O-] (configuration not stated)
[10]
  Potency: inactive
[11]
  Potency: inactive
[1]
  Potency: inactive
[12]
  Potency: 27.3 µM (active) and inactive
[3]
  Potency: 13.7 µM (active) and 21.1 µM (active)
[4]
  Potency: inactive
[5]
  Potency: inactive
[13]
  Potency: 49 µM (active)
[6]
  Potency: inactive
[7]
  Potency: inactive
[18]
  Potency: 127 µM (active) and inactive
[8]
  Potency: 12.2 µM (active) and 21.1 µM (active)
[14]; at 42.5 µM (top of the series)
  activity change, positive = activation: -46.2% (inactive)
[14]; at 92.4 µM (top of the series)
  activity change, positive = activation: -62.2% (inactive)
[15]
  Potency: 49 µM (active)
[16]
  Potency: 21.9 µM (active)
[17]
  Potency: inactive
[9]
  Potency: 49 µM (active) and inactive

## CC(C)(C)CC(C)(C)c1ccc(O)c(Cc2ccc(Cl)cc2Cl)c1
[19]
  Potency: inactive
[2]
  Potency: inactive
[12]
  Potency: 29.8 µM (active)
[5]
  Potency: inactive
[13]
  Potency: 9.52 µM (active)
[6]
  Potency: 19.6 µM (active)
[18]
  Potency: 15.6 µM (active)
[16]
  Potency: 21.3 µM (active)
[17]
  Potency: inactive

## CN1CCC(Nc2ncc3ncnc(Nc4ccc(F)c(Cl)c4)c3n2)CC1
[19]
  Potency: inactive
[2]
  Potency: inactive
[3]
  Potency: inactive
[5]
  Potency: inactive
[7]
  Potency: 8.49 µM (active)
[14]; [20]
  activity change, positive = activation: -30.3% [at 42.5 µM] (inactive)
[16]
  Potency: 10.7 µM (active)

From PubChem BioAssay (Tox21)
